Results with a measured potency or affinity are listed apart. The source made the active and inactive calls. The rule behind the calls is not given here.

The assay can be described thus: toxicity toward cultured mammalian cells – cell-based, plate reader, cherry-pick samples, cytotoxicity control, dose response (AID 504397). Conditions: plate reader viability; series mostly up to 35 µM.
As to `COc1ccc(-n2nc(C(=O)NCC(=O)N3CCC(C)CC3)c3ccccc3c2=O)cc1`, the outcome was inactive. On to `Cc1csc2nc(=O)c3ccccc3n12`, for which the result was inactive.

In the case of `CN(C(=O)COC(=O)c1cn(-c2ccccc2)nc1-c1ccccc1)C1CCS(=O)(=O)C1` (stereo unspecified), the compound was called inactive.

Take `CCCCCCCCCCOC(=O)Cn1c(COc2ccccc2C)[n+](C)c2ccccc21`: the result was inactive. With `Cc1ccc(OCCn2c3ccccc3n3nc(C)c(=O)nc23)cc1` the entry was “inactive”; with `O=C(C(Cc1ccccc1)N1C(=O)c2ccccc2C1=O)N1c2ccccc2CCc2ccccc21` (stereo unspecified), “inactive”; with `O=C(Nc1sc2c(c1C(=O)c1ccc(Cl)cc1)CCCC2)c1cccnc1`, “inactive”. With `CCOc1cc(S(=O)(=O)N(Cc2ccccc2)Cc2ccccc2)c(OCC)cc1-n1cnnn1`, the call was inactive. With `CC1(c2ccc(OCC#N)cc2)C=C(c2ccc(OCC#N)cc2)n2nc(C(F)(F)F)nc2N1` (stereo unspecified) the entry was “inactive”; with `Nc1nnnn1/N=C/c1ccccc1OCc1ccc(Cl)cc1Cl`, “inactive”; with `CS(=O)(=O)c1ccc(C(=O)OCC(=O)N(CCc2ccccc2)Cc2ccccc2)cc1`, “inactive”. As to `O=C(Nc1ccc(Cl)c([N+](=O)[O-])c1)C(Sc1ccccc1)c1ccccc1` (stereo unspecified), the outcome was inactive. In the case of `COc1cccc(/C=N/NC(=O)c2nnn(-c3nonc3N)c2C(C)C)c1OCc1ccc(F)cc1` it was “inactive”; in that of `Cc1cccc(-c2nnc(SCc3ccc(C#N)cc3)n2Cc2ccco2)c1`, “inactive”; in that of `CC(=O)c1ccc(-c2ccc(C(=O)N3CCC(C(N)=O)CC3)o2)cc1`, “inactive”. Regarding `COc1ccc(C2Nc3ccccc3C(=O)N2Cc2ccccc2)cc1COc1ccccn1` (stereo unspecified), the compound was called inactive. On to `CCCOc1ccc(-c2c(C(=O)N/N=C/c3cccs3)nnn2-c2nonc2N)cc1`, for which the outcome was inactive. Regarding `O=C(c1cc(-c2ccccc2)nc2ccccc12)N1CCN(c2ccccn2)CC1`, the call was inactive. In the case of `CCn1cc(/C=C(\NC(=O)c2ccccc2F)C(=O)N2CCOCC2)c2ccccc21`, the outcome was inactive. Turning to `O=c1c(-c2ccccc2)c(O)c2ccccc2n1-c1ccccc1`, the result was inactive. Consider `Cc1ccc2nc(N(CCN(C)C)C(=O)c3ccc4ccccc4c3)sc2c1`, for which the compound was called inactive. `CN(C(=O)COC(=O)c1cc([N+](=O)[O-])ccc1Sc1ccccc1)C1CCS(=O)(=O)C1` (stereo unspecified): the call was inactive. With `COc1ccccc1N1CCN(c2ncc(C(=O)N3CCN(c4cccc(Cl)c4)CC3)c3ccccc23)CC1` the entry was “inactive”; with `CN1C(=O)/C(=C/c2cccc(Cl)c2)Sc2ccc(C(=O)N3CCOCC3)cc21`, “inactive”. With `CC(C)c1c(C(=O)N/N=C/c2cccc3ccccc23)nnn1-c1nonc1N`, the result was inactive. In the case of `CC1CCN(Cc2c(C(=O)N/N=C/c3cccc(C(F)(F)F)c3)nnn2-c2nonc2N)CC1` it was “inactive”; in that of `CCn1cc(/C=C(\NC(=O)c2ccccc2F)C(=O)N2CCCC2)c2ccccc21`, “inactive”. With `N/C(Cc1ccc([N+](=O)[O-])cc1)=N\OC(=O)c1ccc2ccccc2c1` the entry was “inactive”; with `CN(C)S(=O)(=O)c1ccc(NC(=O)/C=C/c2ccccc2Cl)cc1`, “inactive”. In the case of `O=C(CCNS(=O)(=O)c1ccc2[nH]c(=O)oc2c1)NCc1ccccc1` it was “inactive”. For `COc1ccc(-n2c(SCc3ccc([N+](=O)[O-])cc3)nnc2-c2ccc(C)cc2)cc1`, the result was inactive.

(Values after PubChem BioAssay AID504397 (Broad Institute, 2011).)
